Experimental data: PubChem BioAssay (EPA / NIEHS)
Active and inactive are the calls of the source. Rule for the calls: active = hit-call score of the fitted dose curve at least 0.9, where 1 is the maximum; inactive = score below 0.9.

Assay: BSK_3C_uPAR: BioMAP Diversity Plus: 3C Assay for Urokinase-type plasminogen activator receptor (uPAR) Biomarker Activity (AID 2282998)
Settings: BioMAP 3C HUVEC, uPAR biomarker ELISA; actives raise or lower the signal
Outline: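 Primary human umbilical vein endothelial cells, 3C system; surface uPAR measured by ELISA 24 h after dosing. Cytotoxicity via SRB total protein in parallel cultures; bidirectional fit against DMSO.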

| Structure (SMILES) | AC50 | outcome |
| --- | --- | --- |
| OC(Cc1ccccc1Cl)(Cn1cncn1)C1(Cl)CC1 (stereo unspecified) | 16.5 µM (active) | – |
| O=S(=O)(C(Cl)(Cl)Cl)C(Cl)(Cl)Cl | 1.24 µM (active) | – |
| Cc1cc(Cl)ccc1OC(C)C(=O)O (stereo unspecified) | – | inactive |
| O=C(Cc1ccccc1)OCCc1ccccc1 | – | inactive |
| CCOP(=S)(OCC)OP(=S)(OCC)OCC | 34 µM (active) | – |
| O=[N+]([O-])c1ccc(Nc2ccccc2)cc1 | – | inactive |
| C[C@]12CC[C@@H](O)C[C@@H]1CC[C@@H]1[C@@H]2CC[C@]2(C)C(=O)CC[C@@H]12 | – | inactive |
| Oc1cccc(-c2ccccc2)c1 | 20 µM (active) | – |
| NC(=O)CCl | – | inactive |
| O=c1oc2ccccc2c(O)c1C(CC(O)c1ccc(-c2ccc(Br)cc2)cc1)c1ccccc1 (stereo unspecified) | 5.92 µM (active) | – |
| C#CCOC(=O)/C=C(C)/C=C/CC(C)CCCC(C)C (stereo unspecified) | 33.5 µM (active) | – |
| CCCCCCCCCCCCN(C)C | – | inactive |
| CCOC(=O)CCN(SN(C)C(=O)Oc1cccc2c1OC(C)(C)C2)C(C)C | 32.5 µM (active) | – |
| Cc1ccccc1OP(=O)(Oc1ccccc1C)Oc1ccccc1C | 11.1 µM (active) | – |
| O=S(=O)(c1ccc(Cl)cc1)c1cc(Cl)c(Cl)cc1Cl | 6.4 µM (active) | – |
| N#CCCC(Br)(C#N)CBr (stereo unspecified) | 5.36 µM (active) | – |
| CCOC(=O)CC(=O)CCl | 0.0141 µM (active) | – |
| O=C1C=CC(=O)c2ccccc21 | 1.7 µM (active) | – |
| CC(C)(COCC1CO1)COCC1CO1 (stereo unspecified) | – | inactive |

| Structure (SMILES) | AC50 | outcome |
| --- | --- | --- |
| Oc1ccc(Cc2ccc(O)cc2)cc1 | – | inactive |
| CC(C=O)Cc1ccc2c(c1)OCO2 (stereo unspecified) | – | inactive |
| Nc1c(Oc2ccccc2)cc(O)c2c1C(=O)c1ccccc1C2=O | – | inactive |
| CC(C)(C)c1cc([N+](=O)[O-])cc(C(C)(C)C)c1O | 0.467 µM (active) | – |
| Oc1c(Cl)cc(Cl)cc1Cl | – | inactive |
| [Cl][Sn]([c]1ccccc1)([c]1ccccc1)[c]1ccccc1 | 0.141 µM (active) | – |
| CC1(C)[C@H](C(=O)O[C@H](C#N)c2cccc(Oc3ccccc3)c2)[C@@H]1/C=C(\Cl)C(F)(F)F | – | inactive |
| Cc1ccc(OP(=O)(Oc2ccc(C)cc2C)Oc2ccc(C)cc2C)c(C)c1 | – | inactive |
| O=[N+]([O-])c1cccc2ccccc12 | – | inactive |
| Cc1ccc2nc3sc(=O)sc3nc2c1 | 3.43 µM (active) | – |
| c1ccc(-c2cccc(-c3ccccc3)c2)cc1 | 20 µM (active) | – |
| CCC(C)(C#N)N=NC(C)(C#N)CC (stereo unspecified) | – | inactive |
| CCN(CC)C(=O)C(Cl)=C(C)OP(=O)(OC)OC | – | inactive |
| CCOP(=O)(OCC)OC(=CCl)c1ccc(Cl)cc1Cl | 31.5 µM (active) | – |
| Cc1cccc(OP(=O)(Oc2cccc(C)c2)Oc2cccc(C)c2)c1 | – | inactive |
| OCCCCO | – | inactive |
| Cc1ccccc1OP(=O)(Oc1ccccc1)Oc1ccccc1 | 35.3 µM (active) | – |
| COCC(=O)N(c1c(C)cccc1C)[C@H](C)C(=O)OC | – | inactive |
| CCCCOC(=O)COC(=O)c1ccccc1C(=O)OCCCC | – | inactive |

Assay: BSK_3C_VCAM1: BioMAP Diversity Plus: 3C Assay for Vascular cell adhesion molecule 1 (VCAM1) Biomarker Activity (AID 2282999)
Settings: BioMAP 3C HUVEC, VCAM1 ELISA, cytokine-stimulated; actives raise or lower the signal
Outline: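 Endothelial cells from human umbilical vein are treated with test chemical. At 24 h, VCAM-1 is measured by ELISA, and responses in either direction are fitted relative to DMSO.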

| Structure (SMILES) | outcome | AC50 |
| --- | --- | --- |
| OC(Cc1ccccc1Cl)(Cn1cncn1)C1(Cl)CC1 (stereo unspecified) | inactive | – |
| O=S(=O)(C(Cl)(Cl)Cl)C(Cl)(Cl)Cl | – | 2.08 µM (active) |
| Cc1cc(Cl)ccc1OC(C)C(=O)O (stereo unspecified) | inactive | – |
| O=C(Cc1ccccc1)OCCc1ccccc1 | inactive | – |
| CCOP(=S)(OCC)OP(=S)(OCC)OCC | – | 31.9 µM (active) |
| O=[N+]([O-])c1ccc(Nc2ccccc2)cc1 | inactive | – |
| C[C@]12CC[C@@H](O)C[C@@H]1CC[C@@H]1[C@@H]2CC[C@]2(C)C(=O)CC[C@@H]12 | inactive | – |
| Oc1cccc(-c2ccccc2)c1 | – | 37.1 µM (active) |
| NC(=O)CCl | inactive | – |
| O=c1oc2ccccc2c(O)c1C(CC(O)c1ccc(-c2ccc(Br)cc2)cc1)c1ccccc1 (stereo unspecified) | – | 21.6 µM (active) |
| C#CCOC(=O)/C=C(C)/C=C/CC(C)CCCC(C)C (stereo unspecified) | inactive | – |
| CCCCCCCCCCCCN(C)C | inactive | – |
| CCOC(=O)CCN(SN(C)C(=O)Oc1cccc2c1OC(C)(C)C2)C(C)C | – | 20 µM (active) |
| Cc1ccccc1OP(=O)(Oc1ccccc1C)Oc1ccccc1C | – | 11.8 µM (active) |
| O=S(=O)(c1ccc(Cl)cc1)c1cc(Cl)c(Cl)cc1Cl | inactive | – |
| N#CCCC(Br)(C#N)CBr (stereo unspecified) | – | 7.92 µM (active) |
| CCOC(=O)CC(=O)CCl | – | 20 µM (active) |
| O=C1C=CC(=O)c2ccccc21 | – | 3.48 µM (active) |
| CC(C)(COCC1CO1)COCC1CO1 (stereo unspecified) | inactive | – |

| Structure (SMILES) | outcome | AC50 |
| --- | --- | --- |
| Oc1ccc(Cc2ccc(O)cc2)cc1 | inactive | – |
| CC(C=O)Cc1ccc2c(c1)OCO2 (stereo unspecified) | inactive | – |
| Nc1c(Oc2ccccc2)cc(O)c2c1C(=O)c1ccccc1C2=O | inactive | – |
| CC(C)(C)c1cc([N+](=O)[O-])cc(C(C)(C)C)c1O | – | 9.12 µM (active) |
| Oc1c(Cl)cc(Cl)cc1Cl | inactive | – |
| [Cl][Sn]([c]1ccccc1)([c]1ccccc1)[c]1ccccc1 | – | 0.177 µM (active) |
| CC1(C)[C@H](C(=O)O[C@H](C#N)c2cccc(Oc3ccccc3)c2)[C@@H]1/C=C(\Cl)C(F)(F)F | inactive | – |
| Cc1ccc(OP(=O)(Oc2ccc(C)cc2C)Oc2ccc(C)cc2C)c(C)c1 | inactive | – |
| O=[N+]([O-])c1cccc2ccccc12 | inactive | – |
| Cc1ccc2nc3sc(=O)sc3nc2c1 | – | 7.59 µM (active) |
| c1ccc(-c2cccc(-c3ccccc3)c2)cc1 | – | 20 µM (active) |
| CCC(C)(C#N)N=NC(C)(C#N)CC (stereo unspecified) | inactive | – |
| CCN(CC)C(=O)C(Cl)=C(C)OP(=O)(OC)OC | inactive | – |
| CCOP(=O)(OCC)OC(=CCl)c1ccc(Cl)cc1Cl | inactive | – |
| Cc1cccc(OP(=O)(Oc2cccc(C)c2)Oc2cccc(C)c2)c1 | inactive | – |
| OCCCCO | inactive | – |
| Cc1ccccc1OP(=O)(Oc1ccccc1)Oc1ccccc1 | – | 20 µM (active) |
| COCC(=O)N(c1c(C)cccc1C)[C@H](C)C(=O)OC | inactive | – |
| CCCCOC(=O)COC(=O)c1ccccc1C(=O)OCCCC | inactive | – |
